# Reference: PubChem BioAssay (NCI)
# About 83,000 compounds went through this panel and 20% of them were active in at least one assay; those are over-represented in the sample as a whole.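 Method: cells in 96-well plates; compound added at one concentration; 48 h incubation; percent growth measured; values under 10 scored active.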 Unmarked numbers belong to inactive results. Calls of active or inactive are those of the source.
# Assays:
# Experiment in all cases: NCI-60 one-dose screen, 48 h (100 = growth as untreated, 0 = no growth, -100 = all killed)
# HCT-15 colon = conditions: 10 µM unless noted
# HT29 colon = conditions: 10 µM unless noted
# SNB-75 CNS = conditions: 10 µM unless noted
# U251 CNS = conditions: 10 µM unless noted
# PC-3 prostate = conditions: 10 µM unless noted
# UACC-62 melanoma = conditions: 10 µM unless noted
# LOX IMVI melanoma = conditions: 10 µM unless noted
# SK-MEL-28 melanoma = conditions: 10 µM unless noted
# SK-MEL-2 melanoma = conditions: 10 µM unless noted
# EKVX NSCLC = conditions: 10 µM unless noted
# SN12C renal = conditions: 10 µM unless noted
# UO-31 renal = conditions: 10 µM unless noted
# TK-10 renal = conditions: 10 µM unless noted
# ACHN renal = conditions: 10 µM unless noted
# CAKI-1 renal = conditions: 10 µM unless noted
# A498 renal = conditions: 10 µM
# HL-60(TB) leukemia = conditions: 10 µM unless noted
# CCRF-CEM leukemia = conditions: 10 µM unless noted
# SNB-19 CNS = conditions: 10 µM unless noted
# SK-MEL-5 melanoma = conditions: 10 µM unless noted
SMILES,growth (HCT-15 colon),growth (HT29 colon),growth (SNB-75 CNS),growth (U251 CNS),growth (PC-3 prostate),growth (UACC-62 melanoma),growth (LOX IMVI melanoma),growth (SK-MEL-28 melanoma),growth (SK-MEL-2 melanoma),growth (EKVX NSCLC),growth (SN12C renal),growth (UO-31 renal),growth (TK-10 renal),growth (ACHN renal),growth (CAKI-1 renal),growth (A498 renal),growth (HL-60(TB) leukemia),growth (CCRF-CEM leukemia),growth (SNB-19 CNS),growth (SK-MEL-5 melanoma)
CCCCCCCC(=O)OCC(=O)[C@]1(O)Cc2c(O)c3c(c(O)c2[C@@H](OC2CC(N)C(O)C(C)O2)C1)C(=O)c1c(OC)cccc1C3=O (some centres not stated),-61.5% (active),-63.5% (active),-79.5% (active),-46.5% (active),-100% (active),-75.4% (active),-4.4% (active),-84% (active),-48.3% (active),-57.9% (active),-69.4% (active),-83.2% (active),-44.5% (active),-82.9% (active),-47.9% (active),-87.6% (active),-92.4% (active),-90.3% (active),,
C[C@@H]1CCC2[C@@H](C)[C@H](OC(=O)CCC(=O)NCCNC(=O)Cc3cc(=O)oc4cc(N(C)C)ccc34)O[C@@H]3O[C@]4(C)CC[C@@H]1C23OO4 (some centres not stated),7.81% (active),,60.9%,34.4%,19.1%,31.7%,-7.91% (active),57.5%,40.7%,35.3%,32.2%,13%,20%,40.3%,44.1%,64.9%,-38.8% (active),23%,65%,33.2%
C/C1=C/C(=O)O[C@@H]2C[C@@H](CC[C@H](C)/C=C\C=C\CC1)O[C@@](O)([C@@H]1CSC(=O)N1CO)C2,46.6%,8.8% (active),-41.5% (active),5.44% (active),,29.2%,7.38% (active),-31.7% (active),,6.56% (active),47.8%,-83.5% (active),-39.1% (active),10.6%,-48.3% (active),-46.2% (active),28.2%,11.1%,,29.5%
Fc1ccc(N2COOC3(OOC2)C2CC4CC(C2)CC3C4)cc1,88.6%,102%,,97.1%,90.4%,76.5%,-82.2% (active),100%,88.8%,,101%,-74.9% (active),93%,59.7%,26%,90.1%,74%,94.2%,95.5%,101%
Cn1cccc1C1CC(=O)N(CCC[Se]C#N)C1=O (configuration not stated),-56.5% (active),7.03% (active),,-85.5% (active),6.15% (active),27%,-66.8% (active),-6.1% (active),-35.2% (active),-65.3% (active),-3.67% (active),-75.9% (active),-69.5% (active),-4.46% (active),-80.1% (active),,-42.8% (active),13.8%,-65.2% (active),-51.9% (active)
O=C1C(N2CC2)=C(N2CC2)C(=O)C(N2CC2)=C1N1CC1,2.19% (active),2.38% (active),-52.6% (active),-63.6% (active),7.53% (active),-84.6% (active),-61.5% (active),-51.8% (active),-24.2% (active),,,-56.2% (active),2.35% (active),-45.9% (active),7.04% (active),-75.4% (active),21.8%,39.2%,,-76.7% (active)
CCN(CC)c1ccc2c(c1)OC(N)=C(C#N)C2c1cc(OC)c2c(c1)OCO2 (configuration not stated),16.1%,-9.44% (active),,12.5%,30.9%,31.8%,23.2%,72.2%,,41.7%,15.1%,34.7%,59.3%,21.4%,32.7%,-4% (active),13%,,40.1%,
Clc1cccc(NCOOC2(OOCNc3cccc(Cl)c3)CCCCCC2)c1,93.2%,102%,,101%,91.2%,102%,-85.2% (active),,92.4%,89%,95.4%,-47.3% (active),92.2%,80.5%,,98.8%,78.8%,80.2%,93.2%,93.7%
O=C1C=C2C(=CCOC2O)O1 (configuration not stated),-8.81% (active),-24.3% (active),,74.8%,33.9%,-14.2% (active),1.42% (active),37.7%,10.4%,103%,35.1%,-11.6% (active),-37.2% (active),-18.7% (active),-13.2% (active),107%,,,84.1%,
CCCCC1(CCC)C(=O)NC(=S)NC1=O,93.7%,105%,77.5%,95.9%,80.4%,104%,103%,108%,91.2%,102%,,85.7%,118%,94.8%,97.2%,129%,95.5%,115%,,104%
CCOC(=O)CCC(NC(=O)C(Cc1ccc(N(CCCl)CCCl)cc1)NC=O)C(=O)OCC (configuration not stated),36.3%,62.3%,30.3%,48.4%,71.7%,-37.7% (active),-78.3% (active),-29.9% (active),-64.3% (active),55.4%,3.28% (active),,111%,-33.9% (active),10.5%,,,17.6%,,-70.1% (active)
Clc1cccc(N2COOC3(OOC2)C2CC4CC(C2)CC3C4)c1,94.6%,85.2%,,35.8%,74.8%,93.3%,-63.4% (active),,98.3%,94.2%,76%,-89.6% (active),40.9%,62.1%,76.4%,110%,20.2%,-32.7% (active),101%,
O=C(Nc1ccc([As]=[As]c2ccc(NC(=O)c3ccccc3)cc2)cc1)c1ccccc1 (configuration not stated),-79.6% (active),-35.7% (active),-97% (active),-78.6% (active),-86.2% (active),,-52.2% (active),-94% (active),-81.4% (active),-69.1% (active),,-96.7% (active),-98.4% (active),-92.4% (active),-80.2% (active),-97.5% (active),-53.9% (active),,,-99.6% (active)
COc1ccc(C2=N[C@@H](Cc3ccccc3)C(=O)Nc3ccsc32)cc1,34.7%,17.9%,,42.7%,59.1%,16.9%,47.6%,54.5%,-4.24% (active),,54.3%,57%,70.3%,55.7%,50.7%,35.8%,8.11% (active),32.1%,69.8%,34.9%
O=C1CN=C(c2ccc(Cl)cc2)c2sccc2N1,98.6%,100%,,101%,98.6%,,95.3%,105%,107%,,96.2%,84.6%,99.7%,104%,97.9%,102%,98.3%,97.4%,96.6%,99.5%
C#C[C@]1(OC(=O)CCCCCC)CC[C@H]2[C@@H]3CCC4=CC(=O)CC[C@@H]4[C@H]3CC[C@@]21C,39.9%,,81.5%,50.9%,32.7%,25.6%,8.13% (active),43.3%,55.1%,55.6%,47.3%,54.7%,54.7%,54.2%,56.1%,80.5%,4.53% (active),41.2%,53.7%,20.5%
